Screens as filed in PubChem.
Only a selection was taken, and hits are over-represented in it overall.
Pf Dd2 growth = Plasmodium falciparum Dd2 growth inhibition | P. falciparum Dd2 growth, SYBR Green, 72 h | Potency, µM (doses to about 28.9 µM), hits mostly inhibitors | actives 4.3% (n = 120,000) | AID 1347417; active = well fitted inhibition curve with a large enough effect; also: nearly all actives have a fitted effect of over 65% in size
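Infected erythrocytes (Dd2, 0.3% parasitemia, 2.5% hematocrit final) are added to compound in RPMI-1640/Albumax II medium, grown 72 h at 37C in low oxygen, then lysed with saponin/Triton-X containing SYBR Green and read by fluorescence.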
Hits are given with their value; . = inactive; ! = not confirmed by another sample; [ ] = dose if it differs, or a comment.

SMILES | Pf Dd2 growth
CC(=O)N(C1CC1)C1CCOC2(CCN(C(=O)Cc3c(C)noc3C)CC2)C1 (stereo unspecified) | .
CCN1CCN(c2oc(-c3ccc(COc4ccccc4C)o3)nc2C#N)CC1 | .
CCC1CCCCN1CCCNC(=O)c1ccc2c(c1)sc1nc(-c3ccc(F)cc3)cn12 (stereo unspecified) | 1µM
C[C@@H](NS(=O)(=O)c1ccccc1)c1onc(-c2ccc(F)cc2)c1C(=O)O | .
CC1=C(C(N)=O)C(c2ccc(F)cc2)n2nc(-c3ccc(N(C)C)cc3)nc2N1 (stereo unspecified) | 10µM
O=C(NC1CCc2nnc(C3CC3)n2CC1)c1ccc(Cn2cncn2)o1 (stereo unspecified) | .
COc1ccc2c(c1)C1(CCN(C(=O)c3ccc(C)c(F)c3)C1)C(=O)N2C (stereo unspecified) | .
Cc1cn2nc(C(=O)N3CCC(NC(=O)c4cccc(F)c4)CC3)cc2c(=O)[nH]1 | .
COc1ccc(NC(=O)Cn2nc3c(cc2=O)CCCC3)cn1 | .
Cc1ccc(CNS(=O)(=O)c2cc(Br)cc3c2N(C(=O)C2CC2)CC3)cc1 | .
COC(=O)[C@@H]1Cc2ncn(C)c2CN1C(=O)c1ccc(F)cc1 | .
CCOC(=O)N1CCc2c(sc3c2c(=O)n(Cc2ccccc2)c(=O)n3Cc2ccc(C)cc2)C1 | 2.5µM
Cc1cc(C(=O)NCC2(COc3ccc(C(F)(F)F)cn3)C[C@@H](O)[C@@H](O)C2)no1 (stereo partly specified) | .
CCc1ccccc1N1CC(c2nc3ccccc3n2CCCCOc2ccccc2OC)CC1=O (stereo unspecified) | .
O=C(c1ccc(F)cc1)n1nc(-c2ccccc2)nc1NCc1ccc(F)cc1 | .
CCOc1ccc(-c2nc(C3CC(=O)N(c4ccc(F)cc4)C3)no2)cc1OCC (stereo unspecified) | .
COc1ccc(CN2CCc3nc(C(=O)NCCOc4ccccc4)oc3CC2)cn1 | .
O=C1NC2(CCN(Cc3ccc(F)cc3)CC2)Oc2ccccc21 | 10µM
COc1ccc(C(=O)N2C[C@@H](Oc3cccnc3)C[C@H]2C(=O)N2CCCC2)cn1 | .
CN1CCCCCCN(S(=O)(=O)c2ccccc2)[C@H]2CCC[C@H]2C1=O | 4µM
O=C(Nc1ccccc1Br)c1cc(S(=O)(=O)NC2CCCCC2)ccc1F | .
O=C(c1ccnnc1)N1CC(F)(F)C[C@H]1c1nc(-c2ccncc2)no1 | .
CN(C)c1nc2c(c(=O)[nH]1)CCN(Cc1cc(F)c(F)c(F)c1)CC2 | .[5.79 µM]
COc1ccc(Cn2c(=O)c3oc4ccccc4c3n(Cc3cccc(F)c3)c2=O)cc1 | .
CSc1ccc(NC(=O)C2CCN(c3ncccn3)CC2)cc1 | .
SMILES | Pf Dd2 growth
Cc1cc(-c2cc3c(cn2)CN(Cc2ccc4[nH]ccc4c2)CCN3)ccn1 | .
C=CCN1CCN(C(=O)C2(CCO)CC23CCOCC3)CC1 (stereo unspecified) | .
Cn1nnnc1C1CCCN(C(=O)C2CCCC2)C1 (stereo unspecified) | .
CC(=O)NCCc1ncc(C)n1C1CCCC1 | .
O=C(NCCn1cc(SCc2ccccc2)c2ccccc21)c1cccs1 | .
CCN1c2cc(C(=O)NCc3ccc(Cl)cc3)ccc2C(=O)N2CCCCC21 (stereo unspecified) | 8.9µM
COc1ccc(-n2c(SCC(=O)NC3CCCCC3)nc3c([nH]c4ccccc43)c2=O)cc1 | 10µM
CC(C)(C)NS(=O)(=O)C1CCS(=O)(=O)C1 (stereo unspecified) | .
CC(C)N[C@@H]1CC[C@@H]1NC(=O)c1ccc(C(F)(F)F)cc1C(F)(F)F | .
COc1ccc(-c2cc(N3CCC(NC(=O)c4cccnc4)C3)n[nH]2)cc1 (stereo unspecified) | .
O=C1N(C2CCN(S(=O)(=O)c3cnc[nH]3)CC2)C(c2ccncc2)C12CCCCC2 (stereo unspecified) | .
Cc1ccn(CC(=O)N2CC(F)(F)C[C@H]2c2nc(C3CC3)no2)n1 | .
CCOC1CCOC2(CCN(C(=O)c3ccn(CC)n3)CC2)C1 (stereo unspecified) | .
CCNC(=O)[C@@H]1C[C@H](NC(C)=O)CN1Cc1ccc(OC2CCCC2)cc1 | .
O=C1CCC(C(=O)N2CCCn3ccnc3C2c2ccccc2)=NN1 (stereo unspecified) | .
COCC[C@]1(O)CCN(C(=O)CCCc2ccccc2)C[C@H]1C | .
Cc1ccc(C(=O)NC2CCN(c3cc(-c4ccc(F)cc4)[nH]n3)C2)cc1C (stereo unspecified) | 13µM
CCOc1cc(CN2CCOc3ccc(C(=O)NCc4ccccc4F)cc3C2)ccc1O | .
Cc1ccc(-n2c(/C=C\c3ccc(F)cc3)nc3ccccc3c2=O)cc1Cl | .
O=C1NCCN2CC3(CCN(C(=O)NCCc4ccccc4)CC3)CC12 (stereo unspecified) | .
O=c1c(S(=O)(=O)c2ccccc2)cn(Cc2ccccc2)c2cc(N3CCOCC3)c(F)cc12 | 8.9µM
O=C1CC(c2ccccc2)N(Cc2ccc3c(c2)CCO3)CCCCCCN1 (stereo unspecified) | 13µM
O=C(Cn1c2c(c(=O)n1Cc1ccccc1)CCN(Cc1ccccc1)C2)NCc1ccc2c(c1)OCO2 | .
CC(C)NC(=O)[C@@H]1C[C@H](N)CN1C(=O)c1ccccc1-c1ncc[nH]1 | .
O=C(CN1C(=O)NC(c2ccc(Cl)cc2)C2=C1COC2=O)Nc1ccc(Cl)cc1F (stereo unspecified) | .
SMILES | Pf Dd2 growth
Cc1cc(C)cc(-c2ccc(CN3CCCC(c4nc5ccc(F)cc5c(=O)[nH]4)C3)cc2)c1 (stereo unspecified) | 10µM!
O=C1Nc2ccccc2C12CCN(Cc1cccnc1)C2 (stereo unspecified) | .
CCOc1ccc(C(=O)N2CCC3(CC2)NC(=O)N(Cc2ccc(F)cc2)C3=O)cc1 | .
O=C(COc1ccccc1)NC[C@H]1O[C@H](Cc2cc(CN3CCNCC3)on2)CC[C@@H]1O | .
COC(=O)c1ccc2nc(C[C@@H]3C[C@@H](C(C)C)[C@H](CNC(=O)c4cccnc4)C=C3C)[nH]c2c1 | 7.9µM
O=C1CC(c2ccccc2)N(C(=O)CNC(=O)C2CCOCC2)CCCCCN1 (stereo unspecified) | .
COc1ccc(-n2nc(C3CCCN(C(=O)c4ccc(Cl)nc4)C3)[nH]c2=O)cc1 (stereo unspecified) | .
COCc1cc(C[C@H]2CNCC[C@H]2CC(=O)NCc2ccccc2OC)no1 | .
Cc1ccc(-n2ncc(C(=O)N3CCN(C(=O)c4ccco4)CC3)c2C2CCN(C(=O)OC(C)(C)C)CC2)cc1 | .
Cc1ccc(NC(=O)c2cc(S(=O)(=O)NC3CCCCCC3)ccc2F)cc1F | 4.5µM
Cc1ncc2n1C(=O)N(C1CCN(C(=O)c3ccccc3F)CC1)C2 | .
O=C(c1ccccc1Cl)N1CCC2(C1)C(=O)N(CCc1ccccc1)c1ccccc12 (stereo unspecified) | .
COc1ccccc1C(=O)Nc1c(C(=O)N2CCN(c3ccc(F)cc3)CC2)oc2ccccc12 | .
O=C(Cn1ccn2nc(-c3ccc(F)cc3)c(CO)c2c1=O)N1CCN(c2ccccc2F)CC1 | .
CCOc1ccccc1NC(=O)Cn1c(=O)n(Cc2ccccc2)c(=O)c2c3c(sc21)CN(C(C)=O)CC3 | .
O=C1NC2(CCCN(Cc3ccc(OC(F)(F)F)cc3)C2)COc2ccccc21 (stereo unspecified) | .
O=C(C#Cc1ccccc1)NC1CCCc2c1cnn2-c1ccc(F)cc1F (stereo unspecified) | .
COc1ccccc1N1CCN(C(=O)C[C@@H]2CCNC[C@@H]2Cc2cc(-c3ccc(F)cc3)on2)CC1 | 11µM
O=C(c1cccc(=O)[nH]1)N1CCCC(c2n[nH]c(=O)n2-c2ccccc2)C1 (stereo unspecified) | .
Cc1nnc2ccc(NCc3ccc(F)cc3)nn12 | .
COc1ccccc1N1CCN(C(=O)Cn2c(=O)n3nc(-c4cccc(F)c4)nc3c3ccccc32)CC1 | .
